Test results reported in PubChem BioAssay (NCI).
The panel holds about 79,000 compounds, 15% with a hit somewhere; the sample as a whole holds those more often. Active and inactive are the calls of the source. No stated cut-off is given here; in the data, active means growth inhibition above about 70%; inactive means the rest.

Experiments:
[1] = NCI Yeast Anticancer Drug Screen. Data for the mec2-1 strain (AID 157); conditions: S. cerevisiae mec2-1 strain, hits give high values
Procedure, shortened: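 Readout is yeast growth inhibition, normalised to vehicle-treated controls, in the mec2-1 strain exposed to compound.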

[2] = NCI Yeast Anticancer Drug Screen. Data for the rad14 strain (AID 159);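 further: 0% = growth of vehicle-treated control cultures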; conditions: S. cerevisiae rad14 strain growth inhibition, hits give high values
Procedure, shortened: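 DNA repair-defective yeast, compound-exposed; % growth inhibition derived by comparison with vehicle-treated controls.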

[3] = NCI Yeast Anticancer Drug Screen. Data for the sgs1 mgt1 strain (AID 161);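 further: 0% = growth of cultures given vehicle only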; conditions: S. cerevisiae sgs1 mgt1 strain, hits give high values
Procedure, shortened: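 Percent growth inhibition was derived by comparing compound-exposed mutant yeast with vehicle-exposed cultures. The strain carries alterations in DNA damage repair.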

[4] = NCI Yeast Anticancer Drug Screen. Data for the CLN2oe strain (AID 163);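 further: 0% = growth of vehicle-only control cultures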; conditions: S. cerevisiae CLN2oe strain, hits give high values
Procedure, shortened: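 Values reflect how much compound exposure reduced yeast growth, referenced to vehicle-exposed cells. Assay organism is a strain with a defined genetic change affecting cell-cycle control.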

[5] = NCI Yeast Anticancer Drug Screen. Data for the cln2 rad14 strain (AID 165);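 further: 0% = growth equal to vehicle treated cultures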; conditions: S. cerevisiae cln2 rad14 strain, hits give high values
Procedure, shortened: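 Relative to vehicle controls, growth inhibition of compound-treated cln2 rad14 yeast was recorded.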

[6] = NCI Yeast Anticancer Drug Screen. Data for the bub3 strain (AID 167); conditions: S. cerevisiae bub3 mutant strain, hits give high values
Procedure, shortened: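 In this screen, a yeast mutant lacking normal mitotic checkpoint function is challenged with compound. Relative growth versus vehicle gives the inhibition value.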

[7] = NCI Yeast Anticancer Drug Screen. Data for the wt2 strain (AID 169);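 further: 0% = growth of vehicle-treated yeast cultures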; conditions: S. cerevisiae wt2 strain growth inhibition, hits give high values
Procedure, shortened: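 Values express reduction in yeast growth under compound treatment, referenced to vehicle-treated cells.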

[8] = NCI Yeast Anticancer Drug Screen. Data for the sgs1 strain (AID 173);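 further: 0% = growth of vehicle-only control cultures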; conditions: S. cerevisiae sgs1 mutant, hits give high values
Procedure, shortened: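 Treat defined-mutant yeast with compound; measure growth; calculate inhibition relative to vehicle-treated cells.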

[9] = NCI Yeast Anticancer Drug Screen. Data for the mlh1 rad18 strain (AID 175); conditions: S. cerevisiae mlh1 rad18 strain growth inhibition, hits give high values
Procedure, shortened: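 Test agents were incubated with a yeast strain of defined genotype (DNA damage repair defect). Inhibition of growth was derived by comparison with vehicle-exposed cultures.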

[10] = NCI Yeast Anticancer Drug Screen. Data for the rad18 strain (AID 177); conditions: S. cerevisiae rad18 mutant growth inhibition, hits give high values
Procedure, shortened: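 A genetically defined yeast mutant impaired in DNA damage repair was treated with test compounds, then its growth was measured against cultures receiving vehicle alone.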

[11] = NCI Yeast Anticancer Drug Screen. Data for the rad52 strain (AID 147);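 further: 0% = growth of vehicle-treated control cultures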; conditions: S. cerevisiae rad52 mutant growth inhibition, hits give high values
Procedure, shortened: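 Screen used a yeast mutant impaired in DNA repair. After compound exposure, growth was measured. Values reflect inhibition compared with vehicle-treated cells.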

[12] = NCI Yeast Anticancer Drug Screen. Data for the wt1 strain (AID 149);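 further: 0% = growth of vehicle-treated wt1 cultures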; conditions: S. cerevisiae wt1 strain (SPY 50644) growth inhibition, hits give high values
Procedure, shortened: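 wt1 strain grown with compound or vehicle; inhibition taken from the growth difference.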

[13] = NCI Yeast Anticancer Drug Screen. Data for the rad50EPP+ strain (AID 151);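 further: 0% = growth of vehicle-treated control cultures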; conditions: S. cerevisiae rad50 mutant strain, hits give high values
Procedure, shortened: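 Exposing the rad50EPP+ strain to each compound, growth was compared with vehicle-only cultures to give inhibition.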

[14] = NCI Yeast Anticancer Drug Screen. Data for the mgt1 strain (AID 153); conditions: S. cerevisiae mgt1 mutant growth inhibition, hits give high values
Procedure, shortened: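 Genetically defined yeast (mgt1) treated with compound; inhibition of growth expressed against vehicle-treated controls.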

[15] = NCI Yeast Anticancer Drug Screen. Data for the rad50 strain (AID 155);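 further: 0% = growth of vehicle-only cultures of the same strain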; conditions: S. cerevisiae rad50 strain growth inhibition, hits give high values
Procedure, shortened: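 DNA repair mutant yeast, compound exposure, growth read-out; inhibition is taken relative to vehicle.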

[16] = NCI Yeast Anticancer Drug Screen. Data for the mlh1 strain (AID 171);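 further: 0% = growth of vehicle-treated control cultures of the same strain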; conditions: S. cerevisiae mlh1 strain growth inhibition, hits give high values
Procedure, shortened: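 Steps: expose the defined-mutant yeast strain to compound; expose a parallel culture to vehicle; measure growth; express compound effect as inhibition relative to the vehicle culture.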

[17] = at 5.0 µM (retest, dose inferred, filed as 0.5)
[18] = at 50.0 µM (retest, dose inferred, filed as 5.0)

Measured: growth inhibition

O=c1[nH]c2ccccc2c2nc3ccccc3n12
active: [1]; [18] 97% | [6]; [18] 74% | [9]; [18] 86%
inactive: [1]; [17] 62% | [1]; at 11.0 µM -41% | [1]; at 33.0 µM -42% | [1]; at 50.0 µM 12.7% | [1]; at 100.0 µM 12% | [2]; at 1.2 µM -39% | [2]; at 3.7 µM -43% | [2]; at 11.0 µM -50% | [2]; at 33.0 µM 7% | [2]; at 100.0 µM -8% | [3]; [17] -17% | [3]; [18] 22% | [4]; at 1.2 µM 12% | [4]; at 3.7 µM -2% | [4]; at 11.0 µM 15% | [4]; at 33.0 µM 40% | [4]; at 100.0 µM 26% | [5]; [17] 33% | [5]; [18] 59% | [6]; at 1.2 µM -11% | [6]; at 3.7 µM 5% | [6]; [17] 45% | [6]; at 11.0 µM 11% | [6]; at 33.0 µM 60% | [6]; at 100.0 µM 42% | [7]; at 1.2 µM -53% | [7]; at 3.7 µM -47% | [7]; at 11.0 µM -47% | [7]; at 33.0 µM -15% | [7]; at 100.0 µM 26% | [8]; at 1.2 µM -43% | [8]; at 3.7 µM -58% | [8]; at 11.0 µM -64% | [8]; at 33.0 µM 23% | [8]; at 100.0 µM -14% | [9]; [17] 49% | [9]; at 50.0 µM 47.1% | [10]; at 1.2 µM -29% | [10]; at 3.7 µM -22% | [10]; at 11.0 µM -20% | [10]; at 33.0 µM 27% | [10]; at 100.0 µM 9%

Cc1ccc(I)cc1N=C=S
active: [11]; at 33.0 µM 82% | [11]; at 100.0 µM 99% | [12]; at 33.0 µM 74% | [12]; at 100.0 µM 99% | [13]; at 33.0 µM 96% | [13]; at 100.0 µM 99% | [14]; at 33.0 µM 96% | [14]; at 100.0 µM 99% | [15]; at 33.0 µM 94% | [15]; at 50.0 µM 79.1% | [15]; at 100.0 µM 99% | [1]; at 33.0 µM 82% | [1]; at 100.0 µM 99% | [2]; at 33.0 µM 94% | [2]; at 100.0 µM 99% | [3]; [18] 100% | [4]; at 100.0 µM 98% | [5]; [18] 100% | [6]; at 33.0 µM 96% | [6]; [18] 100% | [6]; at 100.0 µM 99% | [7]; at 33.0 µM 82% | [7]; at 100.0 µM 99% | [16]; at 33.0 µM 93% | [16]; at 100.0 µM 99% | [8]; at 33.0 µM 83% | [8]; at 100.0 µM 99% | [10]; at 33.0 µM 86% | [10]; at 100.0 µM 99%
inactive: [11]; at 1.2 µM -5% | [11]; at 3.7 µM 6% | [11]; at 11.0 µM 22% | [12]; at 1.2 µM -12% | [12]; at 3.7 µM -14% | [12]; at 11.0 µM -9% | [13]; at 1.2 µM 15% | [13]; at 3.7 µM 36% | [13]; at 11.0 µM 63% | [14]; at 1.2 µM 31% | [14]; at 3.7 µM 44% | [14]; at 11.0 µM 53% | [15]; at 1.2 µM 8% | [15]; at 3.7 µM 6% | [15]; [17] 32% | [15]; at 11.0 µM 25% | [15]; [18] 62% | [1]; at 1.2 µM -4% | [1]; at 3.7 µM 8% | [1]; [17] 48% | [1]; at 11.0 µM 8% | [1]; [18] 62% | [1]; at 50.0 µM 56.9% | [2]; at 1.2 µM -11% | [2]; at 3.7 µM -10% | [2]; at 11.0 µM 11% | [3]; [17] 0% | [4]; at 1.2 µM -2% | [4]; at 3.7 µM 6% | [4]; at 11.0 µM 10% | [4]; at 33.0 µM 68% | [5]; [17] 52% | [6]; at 1.2 µM 7% | [6]; at 3.7 µM 28% | [6]; [17] 7% | [6]; at 11.0 µM 37% | [7]; at 1.2 µM -21% | [7]; at 3.7 µM -12% | [7]; at 11.0 µM 4% | [16]; at 1.2 µM 28% | [16]; at 3.7 µM 28% | [16]; at 11.0 µM 44% | [8]; at 1.2 µM 6% | [8]; at 3.7 µM 2% | [8]; at 11.0 µM 18% | [9]; [17] 35% | [9]; [18] 50% | [9]; at 50.0 µM 63.1% | [10]; at 1.2 µM 10% | [10]; at 3.7 µM 24% | [10]; at 11.0 µM 41%

CC[C@@]1(OC(=O)CCC(=O)O)C(=O)OCc2c1cc1n(c2=O)Cc2cc3ccccc3nc2-1
active: [11]; at 1.2 µM 78% | [11]; at 3.7 µM 87% | [11]; at 11.0 µM 92% | [11]; at 33.0 µM 95% | [11]; at 100.0 µM 94% | [12]; at 100.0 µM 90% | [13]; at 11.0 µM 79% | [13]; at 33.0 µM 85% | [13]; at 100.0 µM 89% | [14]; at 100.0 µM 89% | [15]; at 1.2 µM 79% | [15]; at 3.7 µM 86% | [15]; [17] 85% | [15]; at 11.0 µM 91% | [15]; at 33.0 µM 94% | [15]; [18] 94% | [15]; at 50.0 µM 80.7% | [15]; at 100.0 µM 94% | [1]; at 33.0 µM 89% | [1]; [18] 94% | [1]; at 50.0 µM 85.9% | [1]; at 100.0 µM 94% | [2]; at 100.0 µM 89% | [4]; at 33.0 µM 73% | [4]; at 100.0 µM 87% | [5]; [18] 72% | [6]; [18] 89% | [6]; at 100.0 µM 86% | [7]; at 100.0 µM 87% | [16]; at 33.0 µM 70% | [16]; at 100.0 µM 83% | [8]; at 33.0 µM 80% | [8]; at 100.0 µM 88% | [9]; [18] 85% | [10]; at 100.0 µM 81%
inactive: [12]; at 1.2 µM 4% | [12]; at 3.7 µM -2% | [12]; at 11.0 µM 7% | [12]; at 33.0 µM 57% | [13]; at 1.2 µM 14% | [13]; at 3.7 µM 47% | [14]; at 1.2 µM -6% | [14]; at 3.7 µM -2% | [14]; at 11.0 µM 9% | [14]; at 33.0 µM 59% | [1]; at 1.2 µM 6% | [1]; at 3.7 µM 6% | [1]; [17] 11% | [1]; at 11.0 µM 66% | [2]; at 1.2 µM 14% | [2]; at 3.7 µM -2% | [2]; at 11.0 µM 31% | [2]; at 33.0 µM 69% | [4]; at 1.2 µM 10% | [4]; at 3.7 µM 21% | [4]; at 11.0 µM 33% | [5]; [17] 5% | [5]; at 50.0 µM 37.5% | [6]; at 1.2 µM -15% | [6]; at 3.7 µM -11% | [6]; [17] 16% | [6]; at 11.0 µM 4% | [6]; at 33.0 µM 62% | [6]; at 50.0 µM 64.2% | [7]; at 1.2 µM -13% | [7]; at 3.7 µM -19% | [7]; at 11.0 µM -7% | [7]; at 33.0 µM 69% | [16]; at 1.2 µM -9% | [16]; at 3.7 µM -7% | [16]; at 11.0 µM 2% | [8]; at 1.2 µM 18% | [8]; at 3.7 µM 21% | [8]; at 11.0 µM 31% | [9]; [17] 16% | [10]; at 1.2 µM 6% | [10]; at 3.7 µM 10% | [10]; at 11.0 µM 27% | [10]; at 33.0 µM 68%
